PMC7862700, “An all-to-all approach to the identification of sequence-specific readers for epigenetic DNA modifications on cytosine”

How the values were obtained:
Assay in all cases: DAPPL (digital affinity profiling via proximity ligation, sequencing); 10 mM Tris-HCl pH 7.5, 50 mM NaCl, 1 mM DTT, 4% glycerol, room temperature, 30 min; GST-TFs on glutathione beads, 16-mer random dsDNA library, 0.1% formaldehyde crosslink after washing; high values mean tight binding
ETV5 = ETV5 (Homo sapiens, UniProt P41161 1-510); conditions: protein: recombinant; tags: N-terminal GST; dsDNA, one strand shown
How it was run: (§1)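 Yeast served to express human transcription factors as GST fusions, which were then captured on glutathione beads and labelled with DNA barcodes. Pooled with a tag-only sample, they were incubated with 200 nmole of a 16-mer random double-stranded DNA library for 30 min at room temperature in Tris/NaCl/DTT/glycerol buffer, washed, crosslinked with 0.1% formaldehyde, ligated by proximity, amplified by PCR and sequenced. Dividing each hexamer's read frequency for a factor by its frequency for the tag-only sample gives the binding signal.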

HSF1 = HSF1 (Homo sapiens, UniProt Q00613 1-529); conditions: protein: recombinant; tags: N-terminal GST; chain copies: 3; dsDNA, one strand shown
How it was run: as §1

SPIC = biological target: T1, SPIC (Homo sapiens, UniProt Q8N5J4 1-248); conditions: protein: recombinant; tags: N-terminal GST; dsDNA, one strand shown
T1 sequence: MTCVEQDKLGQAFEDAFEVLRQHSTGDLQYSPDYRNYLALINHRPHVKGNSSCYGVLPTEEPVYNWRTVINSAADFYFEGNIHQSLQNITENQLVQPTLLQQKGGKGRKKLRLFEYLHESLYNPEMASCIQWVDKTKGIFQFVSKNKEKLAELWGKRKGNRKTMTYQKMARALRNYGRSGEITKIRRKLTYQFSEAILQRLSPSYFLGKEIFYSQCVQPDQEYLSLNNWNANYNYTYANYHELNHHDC
How it was run: as §1

ELF4 = ELF4 (Homo sapiens, UniProt Q99607 1-663); conditions: protein: recombinant; tags: N-terminal GST; dsDNA, one strand shown
How it was run: as §1

ELK4 = biological target: T2, ELK4 (Homo sapiens, UniProt P28324-2 1-405); conditions: protein: recombinant; tags: N-terminal GST; dsDNA, one strand shown
T2 sequence: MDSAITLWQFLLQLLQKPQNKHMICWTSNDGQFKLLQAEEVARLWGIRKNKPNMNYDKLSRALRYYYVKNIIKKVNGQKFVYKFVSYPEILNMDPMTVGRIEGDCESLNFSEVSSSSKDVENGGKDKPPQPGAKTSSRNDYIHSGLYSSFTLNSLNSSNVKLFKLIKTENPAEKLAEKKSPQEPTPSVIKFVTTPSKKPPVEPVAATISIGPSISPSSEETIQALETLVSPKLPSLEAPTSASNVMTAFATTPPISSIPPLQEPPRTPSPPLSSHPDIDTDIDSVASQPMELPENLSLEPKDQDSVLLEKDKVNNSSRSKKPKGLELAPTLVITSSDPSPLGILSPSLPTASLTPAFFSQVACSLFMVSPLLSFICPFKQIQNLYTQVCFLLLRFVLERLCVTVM
How it was run: as §1

ETV2 = biological target: T3, ETV2 (Homo sapiens, UniProt O00321 1-342); conditions: protein: recombinant; tags: N-terminal GST; dsDNA, one strand shown
T3 sequence: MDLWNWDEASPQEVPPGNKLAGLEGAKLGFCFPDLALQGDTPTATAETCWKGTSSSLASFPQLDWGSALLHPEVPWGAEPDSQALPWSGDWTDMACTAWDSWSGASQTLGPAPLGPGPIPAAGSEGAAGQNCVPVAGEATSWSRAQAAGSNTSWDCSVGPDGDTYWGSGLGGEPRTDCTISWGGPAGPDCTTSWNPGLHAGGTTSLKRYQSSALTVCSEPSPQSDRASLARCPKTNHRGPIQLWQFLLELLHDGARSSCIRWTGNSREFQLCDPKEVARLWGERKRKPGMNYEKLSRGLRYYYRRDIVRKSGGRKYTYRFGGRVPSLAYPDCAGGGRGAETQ
How it was run: as §1

ELF3 = biological target: T4, ELF3 (Homo sapiens, UniProt P78545 1-371); conditions: protein: recombinant; tags: N-terminal GST; dsDNA, one strand shown
T4 sequence: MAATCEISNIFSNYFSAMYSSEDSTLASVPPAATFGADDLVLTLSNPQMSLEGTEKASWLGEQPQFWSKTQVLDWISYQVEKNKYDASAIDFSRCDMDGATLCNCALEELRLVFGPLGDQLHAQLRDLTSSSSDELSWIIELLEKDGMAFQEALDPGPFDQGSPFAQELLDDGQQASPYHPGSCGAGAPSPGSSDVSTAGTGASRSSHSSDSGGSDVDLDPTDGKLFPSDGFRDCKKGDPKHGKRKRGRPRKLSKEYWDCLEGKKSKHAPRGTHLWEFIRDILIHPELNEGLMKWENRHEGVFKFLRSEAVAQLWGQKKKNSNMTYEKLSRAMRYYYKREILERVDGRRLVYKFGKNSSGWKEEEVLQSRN
How it was run: as §1

ETV3L = biological target: T5, ETV3L (Homo sapiens, UniProt Q6ZN32 1-361); conditions: protein: recombinant; tags: N-terminal GST; dsDNA, one strand shown
T5 sequence: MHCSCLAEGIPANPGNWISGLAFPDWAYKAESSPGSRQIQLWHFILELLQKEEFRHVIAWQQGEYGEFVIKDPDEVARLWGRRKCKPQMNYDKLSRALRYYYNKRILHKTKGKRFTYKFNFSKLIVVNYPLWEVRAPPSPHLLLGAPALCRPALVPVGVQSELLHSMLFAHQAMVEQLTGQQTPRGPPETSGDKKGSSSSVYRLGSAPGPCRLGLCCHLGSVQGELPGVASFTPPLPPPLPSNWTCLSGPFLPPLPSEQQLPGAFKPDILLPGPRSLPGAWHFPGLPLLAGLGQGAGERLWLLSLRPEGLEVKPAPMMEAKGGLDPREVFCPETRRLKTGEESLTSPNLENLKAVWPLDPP
How it was run: as §1

ETS2 = biological target: T6, ETS2 (Homo sapiens, UniProt P15036 1-469); conditions: protein: recombinant; tags: N-terminal GST; dsDNA, one strand shown
T6 sequence: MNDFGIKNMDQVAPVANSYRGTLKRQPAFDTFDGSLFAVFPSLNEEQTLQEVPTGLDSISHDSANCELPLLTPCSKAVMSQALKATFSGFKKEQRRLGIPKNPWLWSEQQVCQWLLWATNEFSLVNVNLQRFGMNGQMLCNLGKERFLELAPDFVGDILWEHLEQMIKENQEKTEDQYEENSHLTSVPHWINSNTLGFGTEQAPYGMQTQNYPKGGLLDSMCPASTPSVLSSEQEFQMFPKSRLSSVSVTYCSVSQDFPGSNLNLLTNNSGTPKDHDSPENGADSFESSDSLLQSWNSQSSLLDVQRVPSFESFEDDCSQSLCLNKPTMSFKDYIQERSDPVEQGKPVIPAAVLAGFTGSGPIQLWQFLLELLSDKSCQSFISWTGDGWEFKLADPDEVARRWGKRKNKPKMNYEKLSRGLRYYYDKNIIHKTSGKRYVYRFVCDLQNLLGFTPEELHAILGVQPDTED
How it was run: as §1

SPDEF = biological target: T7, SPDEF (Homo sapiens, UniProt O95238 1-335); conditions: protein: recombinant; tags: N-terminal GST; dsDNA, one strand shown
T7 sequence: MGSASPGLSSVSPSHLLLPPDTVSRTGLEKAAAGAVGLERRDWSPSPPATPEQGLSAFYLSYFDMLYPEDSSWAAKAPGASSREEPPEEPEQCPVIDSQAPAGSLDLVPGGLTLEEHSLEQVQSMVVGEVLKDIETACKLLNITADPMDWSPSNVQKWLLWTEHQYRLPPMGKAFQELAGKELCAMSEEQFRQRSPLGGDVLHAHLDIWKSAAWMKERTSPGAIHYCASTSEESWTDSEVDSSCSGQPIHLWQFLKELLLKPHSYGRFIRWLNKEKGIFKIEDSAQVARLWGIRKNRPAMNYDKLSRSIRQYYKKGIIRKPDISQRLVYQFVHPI
How it was run: as §1

ELF5 = biological target: T8, ELF5 (Homo sapiens, UniProt Q9UKW6-2 1-255); conditions: protein: recombinant; tags: N-terminal GST; dsDNA, one strand shown
T8 sequence: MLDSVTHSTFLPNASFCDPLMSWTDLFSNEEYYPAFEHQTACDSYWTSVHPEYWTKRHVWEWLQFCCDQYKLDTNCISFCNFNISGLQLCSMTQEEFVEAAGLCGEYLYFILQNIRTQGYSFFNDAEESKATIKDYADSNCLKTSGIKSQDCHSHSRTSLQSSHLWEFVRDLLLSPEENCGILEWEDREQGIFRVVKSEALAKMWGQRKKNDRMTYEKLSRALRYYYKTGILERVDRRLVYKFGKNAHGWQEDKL
How it was run: as §1

ETV3 = biological target: T9, ETV3 (Homo sapiens, UniProt P41162-2 1-143); conditions: protein: recombinant; tags: N-terminal GST; dsDNA, one strand shown
T9 sequence: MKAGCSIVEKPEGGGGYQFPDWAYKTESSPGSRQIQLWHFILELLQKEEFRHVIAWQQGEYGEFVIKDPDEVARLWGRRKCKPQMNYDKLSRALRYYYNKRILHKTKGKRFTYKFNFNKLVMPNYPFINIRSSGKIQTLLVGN
How it was run: as §1

ETV6 = ETV6 (Homo sapiens, UniProt P41212 1-452); conditions: protein: recombinant; tags: N-terminal GST; dsDNA, one strand shown
How it was run: as §1

FEV = biological target: T10, FEV (Homo sapiens, UniProt Q99581 1-238); conditions: protein: recombinant; tags: N-terminal GST; dsDNA, one strand shown
T10 sequence: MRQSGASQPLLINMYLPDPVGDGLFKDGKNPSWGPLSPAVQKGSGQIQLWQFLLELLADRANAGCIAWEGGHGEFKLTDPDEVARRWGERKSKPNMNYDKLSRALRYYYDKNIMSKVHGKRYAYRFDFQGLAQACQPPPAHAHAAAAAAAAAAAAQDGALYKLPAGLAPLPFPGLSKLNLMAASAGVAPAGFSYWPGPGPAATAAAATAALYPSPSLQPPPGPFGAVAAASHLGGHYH
How it was run: as §1

ETV1 = ETV1 (Homo sapiens, UniProt P50549 1-477); conditions: protein: recombinant; tags: N-terminal GST; dsDNA, one strand shown
How it was run: as §1

ETV7 = biological target: T11, ETV7 (Homo sapiens, UniProt Q9Y603 1-341); conditions: protein: recombinant; tags: N-terminal GST; dsDNA, one strand shown
T11 sequence: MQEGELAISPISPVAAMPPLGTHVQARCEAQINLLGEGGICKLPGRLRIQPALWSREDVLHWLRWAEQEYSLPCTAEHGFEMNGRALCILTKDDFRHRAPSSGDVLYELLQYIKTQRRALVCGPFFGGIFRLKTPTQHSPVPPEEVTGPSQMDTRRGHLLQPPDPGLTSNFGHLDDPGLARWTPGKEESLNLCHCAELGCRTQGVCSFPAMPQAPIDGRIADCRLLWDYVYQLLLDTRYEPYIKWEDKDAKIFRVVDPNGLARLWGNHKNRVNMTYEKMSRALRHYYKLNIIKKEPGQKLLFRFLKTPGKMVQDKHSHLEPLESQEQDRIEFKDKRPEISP
How it was run: as §1

Sequence of HSF1 (Q00613 whole entry): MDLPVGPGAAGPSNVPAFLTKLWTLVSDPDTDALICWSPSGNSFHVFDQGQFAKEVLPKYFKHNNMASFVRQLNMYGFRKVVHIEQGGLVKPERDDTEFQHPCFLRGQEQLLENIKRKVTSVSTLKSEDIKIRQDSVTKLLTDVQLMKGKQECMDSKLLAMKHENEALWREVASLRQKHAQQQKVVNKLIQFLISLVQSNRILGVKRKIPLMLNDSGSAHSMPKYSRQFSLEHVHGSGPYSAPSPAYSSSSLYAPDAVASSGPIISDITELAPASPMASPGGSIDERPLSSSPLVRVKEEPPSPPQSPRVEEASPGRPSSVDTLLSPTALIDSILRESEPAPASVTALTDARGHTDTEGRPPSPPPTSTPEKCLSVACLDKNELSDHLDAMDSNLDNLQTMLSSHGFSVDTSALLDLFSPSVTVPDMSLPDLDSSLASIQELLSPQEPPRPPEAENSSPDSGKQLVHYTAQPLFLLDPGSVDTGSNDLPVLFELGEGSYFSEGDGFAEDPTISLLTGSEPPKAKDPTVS
Sequence of ETV6 (P41212 whole entry): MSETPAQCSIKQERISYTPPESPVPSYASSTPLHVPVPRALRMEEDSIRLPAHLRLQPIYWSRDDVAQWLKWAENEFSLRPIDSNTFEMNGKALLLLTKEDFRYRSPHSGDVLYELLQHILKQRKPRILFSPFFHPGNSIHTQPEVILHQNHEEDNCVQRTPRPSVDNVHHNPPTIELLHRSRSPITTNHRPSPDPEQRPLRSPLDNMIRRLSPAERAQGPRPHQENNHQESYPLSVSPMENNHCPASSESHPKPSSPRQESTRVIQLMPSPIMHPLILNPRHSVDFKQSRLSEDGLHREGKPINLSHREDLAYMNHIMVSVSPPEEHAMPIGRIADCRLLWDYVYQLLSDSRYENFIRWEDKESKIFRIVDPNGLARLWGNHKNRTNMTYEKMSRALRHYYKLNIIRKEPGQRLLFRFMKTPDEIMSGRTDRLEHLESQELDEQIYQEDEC
Sequence of ELF4 (Q99607 whole entry): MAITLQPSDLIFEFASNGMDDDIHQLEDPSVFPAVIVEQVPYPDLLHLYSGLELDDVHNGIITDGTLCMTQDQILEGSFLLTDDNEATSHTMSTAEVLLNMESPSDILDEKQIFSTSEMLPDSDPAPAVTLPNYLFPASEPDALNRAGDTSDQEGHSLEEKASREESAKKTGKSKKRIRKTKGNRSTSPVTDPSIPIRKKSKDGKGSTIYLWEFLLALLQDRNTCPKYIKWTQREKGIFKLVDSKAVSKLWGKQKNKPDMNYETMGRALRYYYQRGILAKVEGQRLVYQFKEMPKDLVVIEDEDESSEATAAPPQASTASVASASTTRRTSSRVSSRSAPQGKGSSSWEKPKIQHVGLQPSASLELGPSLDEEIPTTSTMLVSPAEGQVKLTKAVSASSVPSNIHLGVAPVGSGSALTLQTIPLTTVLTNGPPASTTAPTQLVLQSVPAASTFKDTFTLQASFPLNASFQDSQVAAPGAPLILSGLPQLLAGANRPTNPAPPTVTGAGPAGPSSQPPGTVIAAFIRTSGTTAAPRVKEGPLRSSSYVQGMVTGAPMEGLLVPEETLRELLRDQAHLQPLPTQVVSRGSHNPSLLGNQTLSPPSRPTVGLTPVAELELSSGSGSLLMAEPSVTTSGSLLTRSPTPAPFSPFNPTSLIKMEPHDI
Sequence of ETV5 (P41161 whole entry, the tested form may be a part): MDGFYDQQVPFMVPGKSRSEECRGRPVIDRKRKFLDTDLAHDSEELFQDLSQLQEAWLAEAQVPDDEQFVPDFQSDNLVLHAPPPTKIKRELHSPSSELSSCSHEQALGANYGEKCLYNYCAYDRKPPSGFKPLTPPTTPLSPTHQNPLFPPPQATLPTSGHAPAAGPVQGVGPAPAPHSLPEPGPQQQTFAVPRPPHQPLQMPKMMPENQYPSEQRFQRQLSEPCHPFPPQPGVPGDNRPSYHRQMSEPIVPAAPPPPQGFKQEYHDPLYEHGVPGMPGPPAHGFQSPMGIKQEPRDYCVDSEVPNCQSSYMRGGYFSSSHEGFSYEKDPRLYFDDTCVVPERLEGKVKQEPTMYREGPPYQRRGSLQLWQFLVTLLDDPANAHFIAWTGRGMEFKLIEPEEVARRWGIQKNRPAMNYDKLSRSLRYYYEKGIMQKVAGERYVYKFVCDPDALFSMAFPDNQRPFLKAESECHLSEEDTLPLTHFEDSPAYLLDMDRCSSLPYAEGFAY
Sequence of ETV1 (P50549 whole entry): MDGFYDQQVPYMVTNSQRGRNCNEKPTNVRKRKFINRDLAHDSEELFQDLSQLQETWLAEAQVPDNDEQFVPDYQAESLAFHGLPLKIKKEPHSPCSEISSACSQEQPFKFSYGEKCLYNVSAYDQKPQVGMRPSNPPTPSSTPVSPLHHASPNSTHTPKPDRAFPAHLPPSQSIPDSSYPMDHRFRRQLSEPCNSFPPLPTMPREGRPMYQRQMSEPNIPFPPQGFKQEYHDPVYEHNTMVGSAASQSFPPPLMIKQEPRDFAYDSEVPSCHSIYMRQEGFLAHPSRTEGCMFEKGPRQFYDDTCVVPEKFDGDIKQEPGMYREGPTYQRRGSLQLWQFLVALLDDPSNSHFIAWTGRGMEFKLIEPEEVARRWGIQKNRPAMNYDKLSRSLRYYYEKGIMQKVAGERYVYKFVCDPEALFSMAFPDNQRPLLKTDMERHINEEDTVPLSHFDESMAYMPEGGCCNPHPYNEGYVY

| Sequence | binding signal (ETV5) | binding signal (HSF1) | binding signal (SPIC) | binding signal (ELF4) | binding signal (ELK4) | binding signal (ETV2) | binding signal (ELF3) | binding signal (ETV3L) | binding signal (ETS2) | binding signal (SPDEF) | binding signal (ELF5) | binding signal (ETV3) | binding signal (ETV6) | binding signal (FEV) | binding signal (ETV1) | binding signal (ETV7) |
| --- | --- | --- | --- | --- | --- | --- | --- | --- | --- | --- | --- | --- | --- | --- | --- | --- |
| TGGGTT | 1.06 fold enrichment (6-mer frequency, TF over GST control) | 1.03 fold enrichment (6-mer frequency, TF over GST control) | 1.07 fold enrichment (6-mer frequency, TF over GST control) | 1.09 fold enrichment (6-mer frequency, TF over GST control) | 1.03 fold enrichment (6-mer frequency, TF over GST control) | 1.08 fold enrichment (6-mer frequency, TF over GST control) | 1.11 fold enrichment (6-mer frequency, TF over GST control) | 1.17 fold enrichment (6-mer frequency, TF over GST control) | 1.06 fold enrichment (6-mer frequency, TF over GST control) | 1.05 fold enrichment (6-mer frequency, TF over GST control) | 1.01 fold enrichment (6-mer frequency, TF over GST control) | 1.02 fold enrichment (6-mer frequency, TF over GST control) | 1 fold enrichment (6-mer frequency, TF over GST control) | – | – | – |
| TGCCGA | 1.19 fold enrichment (6-mer frequency, TF over GST control) | 1.07 fold enrichment (6-mer frequency, TF over GST control) | 1.37 fold enrichment (6-mer frequency, TF over GST control) | 1.19 fold enrichment (6-mer frequency, TF over GST control) | 1.14 fold enrichment (6-mer frequency, TF over GST control) | 1.08 fold enrichment (6-mer frequency, TF over GST control) | 1.16 fold enrichment (6-mer frequency, TF over GST control) | 1.14 fold enrichment (6-mer frequency, TF over GST control) | 1.08 fold enrichment (6-mer frequency, TF over GST control) | 1.05 fold enrichment (6-mer frequency, TF over GST control) | – | 1.22 fold enrichment (6-mer frequency, TF over GST control) | 1.28 fold enrichment (6-mer frequency, TF over GST control) | 1.11 fold enrichment (6-mer frequency, TF over GST control) | 1.14 fold enrichment (6-mer frequency, TF over GST control) | 1.15 fold enrichment (6-mer frequency, TF over GST control) |
